NOMO-1 viab – STK33 inhibitor candidate reducing NOMO-1 cell viability. inhibition, % (no concentration beside the values). NOMO-1 AML viability, CellTiter-Glo luminescence, 72 h. AID 2330. hit rate 7.5% among 37,000; in the data active means inhibition above about 80%; inconclusive means no clear call, values can overlap the other calls
STK33 kin inh – blocks human STK33 kinase activity; ADP-Glo luminescence, MBP substrate; inhibition, % at 12.5 µM; hit rate 0.44% among 27,000; in the data active means inhibition above about 20%; inconclusive means no clear call, values can overlap the other calls
Target sequence (Q9BYT3 whole entry, looked up): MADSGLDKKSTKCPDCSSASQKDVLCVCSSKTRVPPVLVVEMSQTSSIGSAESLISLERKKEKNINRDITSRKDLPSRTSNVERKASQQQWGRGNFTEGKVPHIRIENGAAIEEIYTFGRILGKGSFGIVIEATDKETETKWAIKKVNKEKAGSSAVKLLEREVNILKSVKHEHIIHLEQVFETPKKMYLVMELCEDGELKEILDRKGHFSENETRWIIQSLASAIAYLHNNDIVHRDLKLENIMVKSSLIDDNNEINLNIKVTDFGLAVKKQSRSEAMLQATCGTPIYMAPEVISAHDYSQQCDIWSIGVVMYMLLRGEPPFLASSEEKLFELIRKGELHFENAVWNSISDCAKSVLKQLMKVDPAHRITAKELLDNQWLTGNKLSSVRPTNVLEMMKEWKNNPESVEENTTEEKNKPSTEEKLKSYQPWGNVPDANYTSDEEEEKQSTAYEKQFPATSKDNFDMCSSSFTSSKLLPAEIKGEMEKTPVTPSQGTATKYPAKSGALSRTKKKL
PD-1 reversal – activators reversing PD-1 mediated T-cell inhibition | primary human CD4 T cells, PD-L1 beads, CellTiter-Glo 96 h | activation, % (no concentration beside the values) | 29,000 tested, under 10 active; call rule not given here
Each line names hits and unclear results; the compound was inactive in the other large screens. This excerpt belongs to a sample that is enriched for hits.

C[C@@H]1CN([C@H](C)CO)C(=O)Cc2cc(NC(=O)Nc3ccc(F)cc3)ccc2O[C@H]1CN(C)Cc1ccc2c(c1)OCO2	none
COc1ccc([Si](C)(C)[C@H]2[C@H](CCn3cc(CCO)nn3)O[C@@]3(C(=O)N(Cc4cccc(N5CCOC5=O)c4)c4ccccc43)[C@@H]2C)cc1	STK33 kin inh 21 (no result: NOMO-1 viab, PD-1 reversal)
C[C@@H]1CN([C@@H](C)CO)C(=O)c2cc(NC(=O)Nc3ccc(C(F)(F)F)cc3)ccc2O[C@H]1CN(C)Cc1ccc(-c2ccccc2)cc1	NOMO-1 viab 118.1 (no result: STK33 kin inh, PD-1 reversal)
COc1ccc(S(=O)(=O)N(C)CC(=O)Nc2ccc(Br)cc2F)cc1Cl	none
C[C@@H]1CN([C@@H](C)CO)C(=O)c2cccc(NC(=O)Nc3ccccc3)c2O[C@H]1CN(C)Cc1ccc(Oc2ccccc2)cc1	NOMO-1 viab 113.4 (no result: STK33 kin inh)
O=[N+]([O-])c1cccc(NC(=S)NCCn2cc(Br)cn2)c1	none
C[C@@H]1CN([C@H](C)CO)C(=O)c2cccc(NC(=O)c3nc4ccccc4s3)c2O[C@H]1CN(C)S(=O)(=O)c1ccccc1	none (no result: STK33 kin inh, PD-1 reversal)
COC1C(OC)N(S(=O)(=O)c2ccc(C)cc2)CCN1S(=O)(=O)c1ccc(C)cc1 (stereo not drawn)	none
C[C@@H]1CN([C@@H](C)CO)C(=O)c2cccc(NC(=O)Nc3ccc(F)cc3)c2O[C@H]1CN(C)Cc1ccc(C(=O)O)cc1	none (no result: STK33 kin inh, PD-1 reversal)
C[C@@H]1CN([C@H](C)CO)C(=O)c2cc(NC(=O)Nc3ccc(C(F)(F)F)cc3)ccc2O[C@H]1CN(C)CC1CCCCC1	NOMO-1 viab 103
C[C@@H]1CN([C@H](C)CO)C(=O)Cc2cc(NC(=O)Nc3ccc(F)cc3)ccc2O[C@H]1CN(C)Cc1ccc(C(F)(F)F)cc1	NOMO-1 viab 116.0 (no result: PD-1 reversal)
C[C@H](CO)N1C[C@H](C)[C@@H](CN(C)S(=O)(=O)c2ccc(Cl)cc2)Oc2c(NC(=O)c3ccc(-c4nccs4)cc3)cccc2C1=O	none (no result: STK33 kin inh)
COC(=O)c1ccc(Cl)c(NC(=O)CSc2nc(C)cc(C(F)(F)F)n2)c1	none (no result: PD-1 reversal)
COCCCNc1ncnc(N)c1[N+](=O)[O-]	none
Cc1cccc(Nc2ncnc(N)c2[N+](=O)[O-])n1	none (no result: PD-1 reversal)
CC1=C(C(=O)OCc2ccccc2)C(c2ccoc2)C(C#N)=C(N)S1 (stereo not drawn)	none (no result: STK33 kin inh)
COc1ccc(CCNC(=S)N2CCN(c3ncccn3)CC2)cc1OC	none
O=C1C(=O)N(Cc2cccnc2)C(c2ccccn2)C1C(=O)c1cccs1 (stereo not drawn)	none
C[C@@H]1CN([C@H](C)CO)C(=O)c2cc(NC(=O)Nc3ccc(C(F)(F)F)cc3)ccc2O[C@H]1CN(C)C(=O)Nc1ccc2c(c1)OCO2	none
C=C1C(=O)O[C@H]2[C@H]1[C@H](O)CC(=C)[C@@H]1CC(=O)C(C)[C@H]21 (stereo partly drawn)	NOMO-1 viab 117.6
Cc1ccccc1OCC(=O)Nc1cccc(NC(=O)c2ccc(C(C)(C)C)cc2)c1	none
C[C@H](CO)N1C[C@H](C)[C@H](CN(C)Cc2ccc(C(=O)Nc3ccccc3N)cc2)Oc2ccc(NC(=O)Nc3ccccc3)cc2C1=O	NOMO-1 viab inconclusive (no result: STK33 kin inh)
NNC(=O)Cn1c2ccccc2c2ccccc21	NOMO-1 viab 100 (no result: STK33 kin inh)
C=CCN1C(=O)/C(=C/c2cn(C(C)CC)c3ccccc23)C(=O)NC1=S (stereo not drawn)	NOMO-1 viab 132 (no result: STK33 kin inh)
COc1cc(O)cc2cc3c(c(O)c12)C(=O)C[C@@](C)(O)C3	none
CCN(CCS(=O)(=O)c1ccc(C)cc1)C(=O)c1ccc(-c2cc(C(F)(F)F)nn2C)s1	none (no result: STK33 kin inh)
C[C@H](CO)N1C[C@H](C)[C@H](CN(C)S(=O)(=O)c2ccc(Cl)cc2)Oc2ccc(NC(=O)Nc3ccc(F)cc3)cc2CC1=O	NOMO-1 viab 125
C[C@@H]1CN([C@@H](C)CO)C(=O)c2cc(NC(=O)Nc3ccc4c(c3)OCO4)ccc2O[C@@H]1CN(C)S(=O)(=O)c1ccc(F)cc1	none (no result: STK33 kin inh)
COc1ccc(S(=O)(=O)Nc2ccc3c(c2)CC(=O)N([C@H](C)CO)C[C@@H](C)[C@@H](CN(C)Cc2ccc(C(=O)Nc4ccccc4N)cc2)O3)cc1	NOMO-1 viab 92 (no result: STK33 kin inh)
CNC(=O)c1cccc2c1-c1ccccc1C2=O	none (no result: STK33 kin inh)
CCn1c(=NC(=O)c2ccc(S(=O)(=O)N(C)C)cc2)sc2ccccc21	NOMO-1 viab 87 (no result: STK33 kin inh)
N#Cc1c(N)nc(Sc2ccc(Cl)cc2)c(C#N)c1-c1ccccc1	NOMO-1 viab 101.5 (no result: STK33 kin inh)
C=CCN1C(=O)/C(=C/c2cc(C)n(CCOC)c2C)C(=O)NC1=S	none (no result: STK33 kin inh)
O=c1nc(Nc2ccc(OC(F)(F)F)cc2)oc2ccccc12	none (no result: STK33 kin inh)
CC(C)NC(=O)Nc1cccc2c1O[C@@H](CN(C)Cc1ccc(C(F)(F)F)cc1)[C@@H](C)CN([C@H](C)CO)C2=O	none (no result: STK33 kin inh)
COC(=O)C1=C(Nc2ccc(OC(=O)c3cccc(C(F)(F)F)c3)cc2)CSC1	none
C[C@H]1CN([C@@H](C)CO)C(=O)c2cc(NC(=O)NC3CCCCC3)ccc2O[C@@H]1CN(C)Cc1ccc2c(c1)OCO2	none
CC(C)c1ccc2oc(-c3ccc(Cl)c(NC(=O)COc4ccc([N+](=O)[O-])cc4)c3)nc2c1	NOMO-1 viab 110.2
C[C@@H]1CN([C@@H](C)CO)C(=O)c2cccc(NC(=O)Nc3ccc4c(c3)OCO4)c2O[C@H]1CN(C)Cc1ccc(C(=O)Nc2ccccc2N)cc1	NOMO-1 viab 126.3 (no result: STK33 kin inh)
COC(=O)c1cc2ccccc2[nH]1	none (no result: STK33 kin inh)
O=C(Nc1ccc(Cl)c(Cl)c1)C(Cc1ccccc1)N1C(=O)c2ccccc2C1=O (stereo not drawn)	none (no result: NOMO-1 viab, PD-1 reversal)
FC(F)(F)c1cc(-c2cn3ccccc3n2)cc(C(F)(F)F)c1	none (no result: STK33 kin inh)
COc1ccc(CCNC(=S)n2cc(C)cn2)cc1OC	NOMO-1 viab 111
C[C@H]1CN([C@@H](C)CO)C(=O)c2cccc(NC(=O)Nc3cccc4ccccc34)c2O[C@H]1CN(C)Cc1ccc(C(F)(F)F)cc1	none (no result: STK33 kin inh)
Cc1cc(C)n2nc(SCC(=O)c3ccc4c5c(cccc35)CC4)nc2n1	none
CCn1cc(C(C)NC(=S)Nc2ccc(OC)cc2OC)c(C)n1 (stereo not drawn)	none
N/C(=N\S(=O)(=O)c1ccc(Cl)c(Cl)c1)c1ccccn1	none (no result: STK33 kin inh)
Cc1c(O)c(C(=O)c2nn[nH]n2)c(=O)n(-c2ccccc2)c1-c1ccccc1	none
C=CS(=O)(=O)c1ccc(OC)c(N)c1	NOMO-1 viab 120
C=C(C)C(=O)O[C@H]1[C@H]2C(=C)C(=O)O[C@@H]2C[C@@H](C)/C=C/C(=O)[C@](C)(O)[C@@H]1OC(C)=O	NOMO-1 viab 118.4
COc1ccc(NC(=O)C(=O)NCc2cccnc2)cc1	none (no result: PD-1 reversal)
C=C1C(=O)O[C@H]2C1[C@H](OC(=O)/C(=C/CO)COC(=O)/C(C)=C/CO)CC(=C)[C@@H]1CC(=O)[C@@H](C)[C@@H]12 (stereo partly drawn)	NOMO-1 viab 108.2
Cc1ccc(S(=O)(=O)NCc2ccccc2)cc1	none (no result: STK33 kin inh)
Cc1ccc(S(=O)(=O)N(C)CC(=O)Nc2ccc(Br)cc2F)cc1	none (no result: PD-1 reversal)
Cn1c(=N)n(CCCOc2ccc(F)cc2)c2ccccc21	NOMO-1 viab 94 (no result: STK33 kin inh)
Cc1sc(N)nc1C12CC3CC(CC(C3)C1)C2	NOMO-1 viab 105 (no result: STK33 kin inh)
CCOC(=O)c1c(NC(=S)NC(C)C2CCCO2)sc2c1CCCC2 (stereo not drawn)	none (no result: PD-1 reversal)
C[C@H]1CN([C@@H](C)CO)C(=O)c2cccc(NC(=O)Nc3ccc(F)cc3)c2O[C@H]1CN(C)Cc1ccc(C(=O)Nc2ccccc2N)cc1	NOMO-1 viab 127.2 (no result: STK33 kin inh)
